Measurements taken from PubChem BioAssay (EPA / NIEHS).
Inconclusive results are not listed. Active and inactive are the calls of the source. The calls were made as follows: active = hit-call score of the fitted dose curve at least 0.9, where 1 is the maximum; inconclusive = response in the unintended direction; inactive = score below 0.9.

Key:
[1] = TOX21_p53_BLA_p2_viability: Viability Assessment in the Tox21 HCT-116 p53 Agonism Beta-lactamase Assay, Phase 2 (AID 2283591);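 also: compound exposure lasted 16 h at 37 °C; actives lower the ATP signal meaning cytotoxicity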
In short: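 HCT-116 p53-bla cells (4000/well) rested 5 h at 37C, then received compounds in DMSO (217-fold dilution) for 16 h at 37C, 5% CO2. After the CCF4 read, CellTiter-Glo was added; ATP luminescence was read after 30 min at room temperature.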

[2] = target: Cellular tumor antigen p53 (Homo sapiens) (UniProt P04637); assay: TOX21_p53_BLA_p2_ratio: Tox21 HCT-116 p53 Agonism Beta-lactamase Assay, Ratio, Phase 2 (AID 2283592)
In short: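 HCT116 cells carrying a p53-responsive beta-lactamase reporter were plated, incubated 5 h at 37C, then dosed with compounds in DMSO (217-fold dilution) for 16 h. CCF4-AM substrate was added for 2 h at room temperature; the 460/530 nm emission ratio gave gain-of-signal activity relative to DMSO.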

[3] = TOX21_p53_BLA_p3_viability: Viability Assessment in the Tox21 HCT-116 p53 Agonism Beta-lactamase Assay, Phase 3 (AID 2283593);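 also: cells exposed to compound for 16 h before reading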
In short: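 HCT-116 cells (4000/well) rested 5 h at 37C, then got DMSO compounds by pin tool (217-fold dilution) for 16 h at 37C, 5% CO2. After the bla read, CellTiter-Glo was added and luminescence read at 30 min, room temperature.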

[4] = TOX21_p53_BLA_p4_viability: Viability Assessment in the Tox21 HCT-116 p53 Agonism Beta-lactamase Assay, Phase 4 (AID 2283597);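 also: hits lower the luminescence signal meaning cytotoxicity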
In short: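 HCT116 p53-bla cells (4000/well) rested 5 h at 37C, then received compounds in DMSO (217-fold dilution) for 16 h at 37C, 5% CO2. CellTiter-Glo was added after the CCF4-AM read, and luminescence was read after 30 min at room temperature.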

[5] = target: Cellular tumor antigen p53 (Homo sapiens) (UniProt P04637); assay: TOX21_p53_BLA_p5_ratio: Tox21 HCT-116 p53 Agonism Beta-lactamase Assay, Ratio, Phase 5 (AID 2283599)
In short: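 HCT-116 cells carrying a p53-inducible beta-lactamase reporter were seeded at 4000 cells/well and dosed after 5 h with compound in DMSO (217-fold dilution). After 16 h at 37C, CCF4-AM substrate was added for 2 h, and the 460/530 nm emission ratio was scored as gain-of-signal versus DMSO.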

[6] = target: Cellular tumor antigen p53 (Homo sapiens) (UniProt P04637); assay: TOX21_p53_BLA_p4_ratio: Tox21 HCT-116 p53 Agonism Beta-lactamase Assay, Ratio, Phase 4 (AID 2283601)
In short: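 HCT116 cells carrying an inducible beta-lactamase reporter were plated at 4000 cells/well, rested 5 h, then exposed to compounds in DMSO (217-fold dilution) for 16 h at 37C. CCF4-AM substrate was loaded 2 h at room temperature; 460/530 nm emission ratio scored gain-of-signal versus DMSO.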

[7] = TOX21_p53_BLA_p5_viability: Viability Assessment in the Tox21 HCT-116 p53 Agonism Beta-lactamase Assay, Phase 5 (AID 2283600)
In short: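 Cells were plated at 4000/well, rested 5 h at 37C, then given compounds in DMSO (217-fold dilution) for 16 h at 37C, 5% CO2. Following the CCF4-AM beta-lactamase read, CellTiter-Glo was added and luminescence was read after 30 min at room temperature.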

[8] = target: Thyroid hormone receptor alpha (Rattus norvegicus) + Thyroid hormone receptor beta (Rattus norvegicus) (UniProt P18113+P63059); assay: TOX21_TR_LUC_GH3_Antagonist_Followup: Tox21 GH3 Thyroid Hormone Receptor Antagonism Luciferase Follow-Up Assay (AID 2283942)
In short: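 Rat pituitary GH3 cells with a TRα/TRβ-driven luciferase reporter, 5 h attachment, then 15 concentrations (92 uM to 5nM final) plus 1.0 nM T3 agonist, 24 h at 37C/5% CO2. ONE-Glo luminescence; signal change fitted against DMSO baseline.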

[9] = target: THRA (gene 7067) (UniProt P10827); assay: TOX21_TRA_COA_Antagonist_Followup_ratio: Tox21 Thyroid Hormone Receptor alpha Antagonism through Coactivator Recruitment Follow-Up Assay, Ratio (AID 2283953)
In short: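 520:495 nm emission ratio (excitation 340 nm) reports fluorescein-SRC-2 peptide recruitment to GST-TRα LBD by TR-FRET with Tb anti-GST antibody. Values were normalized to DMSO (0%) and T3 control wells (100%); loss of signal indicated antagonism.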

[10] = TOX21_TRB_BLA_Antagonist_Followup_viability: Viability Assessment in the Tox21 Thyroid Hormone Receptor beta Antagonism Beta-lactamase (BLA) Follow-Up Assay (AID 2283961)
In short: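 HEK293T cells stably expressing GAL4-DBD/human TRβ-LBD with UAS-bla reporter, 3,000 cells/well in phenol red-free DMEM, 2% charcoal-stripped FBS. Compounds at 11 concentrations in triplicate, 18 h at 37C/5% CO2; viability by CellTiter-Glo luminescence after 30 min at room temperature.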

[11] = target: Retinoic acid receptor RXR-alpha (Homo sapiens) (UniProt P19793); assay: TOX21_TR_RXR_BLA_Antagonist_Followup_ratio: Tox21 Thyroid Hormone Receptor beta Retinoid X Receptor alpha (RXRa) Antagonism Beta-lactamase (BLA) Follow-Up Assay, Ratio (AID 2283972)
In short: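 RXRa-UAS-bla HEK293T cells in phenol red-free DMEM with 2% charcoal-stripped FBS; compounds at 11 concentrations in triplicate, 16 h at 37C. LiveBLAzer FRET-B/CCF4-AM substrate 2 h at room temperature; read as 460:530 nm ratio versus DMSO.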

[12] = TOX21_TR_RXR_BLA_Antagonist_Followup_viability: Viability Assessment in the Tox21 Thyroid Hormone Receptor beta Retinoid X Receptor alpha (RXRa) Antagonism Beta-lactamase (BLA) Follow-Up Assay (AID 2283979)
In short: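 RXRa-UAS-bla HEK293T cells seeded 2,500/well in phenol red-free DMEM with 2% charcoal-stripped FBS, attached 5 h, then exposed to compounds at 11 concentrations in triplicate for 16 h at 37C/5% CO2. Viability read by CellTiter-Glo ATP luminescence; bidirectional fit versus DMSO.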

Measured: outcome

Sequence of Cellular tumor antigen p53 (Homo sapiens) (P04637 whole entry, looked up): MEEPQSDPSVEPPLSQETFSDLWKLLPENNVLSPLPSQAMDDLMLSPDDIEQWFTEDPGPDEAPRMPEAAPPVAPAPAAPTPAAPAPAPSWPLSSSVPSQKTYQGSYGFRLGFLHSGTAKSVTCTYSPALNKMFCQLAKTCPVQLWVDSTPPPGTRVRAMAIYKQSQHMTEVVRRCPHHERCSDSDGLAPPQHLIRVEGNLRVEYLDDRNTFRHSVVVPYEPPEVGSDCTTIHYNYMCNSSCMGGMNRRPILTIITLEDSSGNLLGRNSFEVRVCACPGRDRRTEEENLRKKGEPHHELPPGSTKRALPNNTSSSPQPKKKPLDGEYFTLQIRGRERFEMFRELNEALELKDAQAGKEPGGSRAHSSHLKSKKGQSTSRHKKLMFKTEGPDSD
Sequence of Retinoic acid receptor RXR-alpha (Homo sapiens) (P19793 whole entry, looked up): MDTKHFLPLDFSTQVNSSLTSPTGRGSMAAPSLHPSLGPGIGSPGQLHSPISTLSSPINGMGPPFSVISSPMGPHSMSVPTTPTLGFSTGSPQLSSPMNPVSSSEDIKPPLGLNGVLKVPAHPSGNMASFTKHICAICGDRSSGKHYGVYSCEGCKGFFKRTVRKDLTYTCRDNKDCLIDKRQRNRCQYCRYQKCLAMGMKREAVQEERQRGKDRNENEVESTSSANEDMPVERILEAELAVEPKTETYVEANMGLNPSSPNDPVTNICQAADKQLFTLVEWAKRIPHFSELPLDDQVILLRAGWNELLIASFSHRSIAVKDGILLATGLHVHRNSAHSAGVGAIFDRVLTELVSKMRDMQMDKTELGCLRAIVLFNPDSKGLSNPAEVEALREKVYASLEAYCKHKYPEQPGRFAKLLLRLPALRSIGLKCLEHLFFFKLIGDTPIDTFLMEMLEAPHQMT
Sequence of THRA (gene 7067) (P10827 whole entry, looked up, the tested form may be a part): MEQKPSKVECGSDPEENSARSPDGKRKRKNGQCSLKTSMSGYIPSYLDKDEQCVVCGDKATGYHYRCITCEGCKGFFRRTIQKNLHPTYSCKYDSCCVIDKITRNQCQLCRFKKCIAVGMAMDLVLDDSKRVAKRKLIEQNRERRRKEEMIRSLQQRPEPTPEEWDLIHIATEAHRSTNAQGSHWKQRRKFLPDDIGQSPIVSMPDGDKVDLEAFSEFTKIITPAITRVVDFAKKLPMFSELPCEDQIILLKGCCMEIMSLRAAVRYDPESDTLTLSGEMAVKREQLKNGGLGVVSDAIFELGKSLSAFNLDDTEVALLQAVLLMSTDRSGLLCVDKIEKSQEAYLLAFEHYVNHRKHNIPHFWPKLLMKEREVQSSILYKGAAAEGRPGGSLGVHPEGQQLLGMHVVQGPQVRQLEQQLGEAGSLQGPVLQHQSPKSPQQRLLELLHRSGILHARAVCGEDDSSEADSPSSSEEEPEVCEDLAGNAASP

Clc1ccc(CCC(Cn2ccnc2)Sc2c(Cl)cccc2Cl)cc1 (stereo unspecified)
inactive: [1] | [2] | [3] | [4] | [5] | [6]

CCC(COC(=O)c1cc(OC)c(OC)c(OC)c1)(c1ccccc1)N(C)C (stereo unspecified)
inactive: [1] | [2] | [3] | [7] | [6] | [8] | [9] | [10] | [11] | [12]

OC(c1ccccc1)(c1ccccc1)C1CN2CCC1CC2 (stereo unspecified)
inactive: [1] | [2] | [3] | [4] | [5] | [7] | [6]

Cc1cc(C)c(C(=O)P(=O)(C(=O)c2c(C)cc(C)cc2C)c2ccccc2)c(C)c1
inactive: [1] | [2] | [3] | [5] | [6]

CC(=O)[C@H]1CC[C@H]2[C@@H]3CC[C@H]4C[C@](C)(O)CC[C@]4(C)[C@H]3CC[C@]12C
inactive: [1] | [2] | [3] | [4] | [5] | [6]

CC(C)(C)NCC(O)c1cc(Cl)c(N)c(C(F)(F)F)c1 (stereo unspecified)
inactive: [1] | [2] | [3] | [4] | [5] | [7] | [6]

CCC1(c2ccccc2)CCC(=O)NC1=O (stereo unspecified)
inactive: [1] | [2] | [3] | [5] | [7]
